# Assay results reported in PubChem BioAssay.
# Where “and” joins values, the source holds several entries; their conditions need not be identical. Identical values can stand only once. Calls of active or inactive are those of the source. Unless noted, no rule for the calls is given here.
# Columns and labels:
# [1] = resazurin metabolic signal in HepG2 cells – cell-based, resazurin fluorescence, 24 h, PK04 Diversity Set, profiling panel (AID 1172); details: HepG2 viability, higher = more signal; also: test concentration not given here
# [2] = budding yeast growth changes without added modifier – OD600, strain BY4716, 24 h, basal condition, primary screen (AID 1173); details: S. cerevisiae BY4716 growth, OD600, 24 h; higher = more signal, called active from +8 up or from −8 down
# [3] = viability profiling in MM1S myeloma cells – cell-based, resazurin fluorescence, basal, 24 h, PK04 Diversity Set, profiling panel (AID 1174); details: higher = more signal, called active from +8 up or from −8 down;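 also: MM1S multiple myeloma cell line; test concentration not given here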
# [4] = target: Dihydroorotate dehydrogenase (quinone), mitochondrial (Plasmodium falciparum (isolate 3D7)) (UniProt Q08210); assay: inhibition of P. falciparum DHODH – biochemical, C-terminal His tag, absorbance 600 nm, primary screen (AID 1175); details: PfDHODH enzyme, DCIP absorbance 600 nm; higher = more signal, called active from +8 up or from −8 down;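 also: recombinant parasite enzyme with a five histidine tag at its C terminus; test concentration not given here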
# [5] = inhibition of PAO1 biofilm formation – strain PAO1, LB-PBS medium, absorbance 600 nm, primary screen (AID 1176); also: test concentration not given here; details: P. aeruginosa PAO1 growth/biofilm, A600, 12 h; higher = more signal
# [6] = growth modulation of vineyard yeast isolate – strain RM11-1a, OD600, basal, 24 h, primary screen (AID 1177);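 also: cultures grown under basal conditions with no added stressor; test concentration not given here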; details: S. cerevisiae RM11-1a growth, OD600, 24 h; higher = more signal, called active from +8 up or from −8 down
# [7] = growth of efflux-deficient E. coli DRC39 – strain DRC39, OD650, 24 h, E. coli filamentation inducers, primary screen (AID 1178);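 also: growth measured as culture turbidity by optical density at 650 nm; test concentration not given here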; details: E. coli DRC39 acrAB, higher = more signal, called active from +8 up or from −8 down
# [8] = growth of efflux-deficient E. coli DRC39 – strain DRC39, OD650, 48 h, E. coli filamentation inducers, primary screen (AID 1179);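 also: screen aims at cell division blockers that make cells filament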; details: E. coli DRC39 delta-acrAB growth, higher = more signal, called active from +8 up or from −8 down
# [9] = viability profiling in RPMI8226 myeloma cells – cell-based, resazurin fluorescence, basal, 24 h, PK04 Diversity Set, profiling panel (AID 1180); details: higher = more signal;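 also: RPMI8826 multiple myeloma cell line at 5000 cells per well; test concentration not given here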
# [10] = target: E3 ubiquitin-protein ligase XIAP (Homo sapiens) (UniProt P98170); assay: small molecules binding XIAP protein – biophysical, small-molecule microarray, fluorescence 635 nm, primary screen (AID 1181); details: higher = more signal;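 also: score merges 667 nm emission and signal to noise over triplicate slides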
# Chain of E3 ubiquitin-protein ligase XIAP (Homo sapiens) (P98170 whole entry, looked up): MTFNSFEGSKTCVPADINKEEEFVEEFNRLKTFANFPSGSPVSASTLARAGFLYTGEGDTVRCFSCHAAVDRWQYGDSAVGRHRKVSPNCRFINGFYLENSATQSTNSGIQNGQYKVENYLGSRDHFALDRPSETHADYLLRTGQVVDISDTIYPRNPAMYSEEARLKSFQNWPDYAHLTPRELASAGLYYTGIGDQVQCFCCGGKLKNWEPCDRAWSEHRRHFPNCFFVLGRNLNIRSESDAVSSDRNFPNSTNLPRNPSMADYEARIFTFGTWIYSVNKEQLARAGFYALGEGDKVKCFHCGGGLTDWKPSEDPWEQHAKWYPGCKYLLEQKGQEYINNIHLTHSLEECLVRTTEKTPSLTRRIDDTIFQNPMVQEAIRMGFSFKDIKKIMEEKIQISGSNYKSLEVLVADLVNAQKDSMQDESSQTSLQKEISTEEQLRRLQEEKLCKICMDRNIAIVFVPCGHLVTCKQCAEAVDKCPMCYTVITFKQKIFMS
# Chain of Dihydroorotate dehydrogenase (quinone), mitochondrial (Plasmodium falciparum (isolate 3D7)) (Q08210 whole entry, looked up): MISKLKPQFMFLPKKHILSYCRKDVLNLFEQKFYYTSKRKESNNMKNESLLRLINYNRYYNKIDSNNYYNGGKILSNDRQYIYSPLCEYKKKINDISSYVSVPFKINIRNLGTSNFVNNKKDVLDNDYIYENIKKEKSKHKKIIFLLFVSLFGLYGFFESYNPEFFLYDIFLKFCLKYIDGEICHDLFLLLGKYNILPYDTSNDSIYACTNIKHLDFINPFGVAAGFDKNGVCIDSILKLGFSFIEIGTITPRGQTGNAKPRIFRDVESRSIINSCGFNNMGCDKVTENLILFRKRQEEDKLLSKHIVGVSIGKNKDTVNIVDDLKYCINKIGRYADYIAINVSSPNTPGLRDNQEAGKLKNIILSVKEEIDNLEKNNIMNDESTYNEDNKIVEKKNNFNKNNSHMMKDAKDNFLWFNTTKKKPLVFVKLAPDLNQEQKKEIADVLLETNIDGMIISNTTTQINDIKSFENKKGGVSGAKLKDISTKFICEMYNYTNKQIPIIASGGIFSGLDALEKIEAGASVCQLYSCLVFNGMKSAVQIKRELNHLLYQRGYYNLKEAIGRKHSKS
Structure (SMILES),z-score [1],z-score [2],z-score [3],composite z-score [4],z-score [5],z-score [6],z-score [7],z-score [8],z-score [9],composite z-score [10]
C=CCN(C(=O)C(c1cccs1)N(C(=O)/C=C\C(=O)O)c1c(Cl)cccc1CO)C(C)(C)C (stereo not given),-0.842 and -0.839,0.0318 (inactive) and -0.393 (inactive),-0.525 (inactive) and -0.895 (inactive),-1.77 (inactive) and -0.93 (inactive),-0.304 (inactive) and -0.677 (inactive),-0.107 (inactive) and -0.495 (inactive),-0.514 (inactive) and -0.291 (inactive),-0.372 (inactive) and -0.102 (inactive),-0.554 and -1.29,-0.191 and 0.1
C=CCN(CCCCC)C(=O)C1N(c2c(Cl)cccc2CO)C(=O)C2C(C(=O)O)C3C=CC21O3 (stereo not given),-1.63 and -0.873,0.0191 (inactive) and -0.402 (inactive),-1.48 (inactive) and -0.932 (inactive),0.564 (inactive) and -1.24 (inactive),-0.441 (inactive) and -0.578 (inactive),0.501 (inactive) and 0.477 (inactive),-0.957 (inactive) and -1.11 (inactive),-0.992 (inactive) and -1.16 (inactive),-1.52 and -1.3,-0.237 and -0.0414
C[C@@H]1CC[C@H]2C(=O)N3[C@@H](CC[C@@H](C)[C@@H]3c3ccc(-c4ccco4)cc3)C(=O)N2[C@H]1c1ccc(-c2ccco2)cc1,-0.458 and 0.764,0.666 (inactive) and -1.56 (inactive),-0.316 (inactive) and 1.14 (inactive),-1.48 (inactive) and -7.32 (inactive),0.143 (inactive),0.43 (inactive) and -0.546 (inactive),0.0111 (inactive) and 0.845 (inactive),-0.0533 (inactive) and 0.0395 (inactive),0.136 and 1.2,-0.0559 and 0.217
CCN1C(=O)[C@H]2[C@H]3[C@H](O)[C@H](O)CC(=NOC)[C@@H]3CC[C@H]2C1=O,0.146,-1.88 (inactive),0.0831 (inactive),-0.581 (inactive),0.924 (inactive),-0.458 (inactive),0.759 (inactive),0.953 (inactive),0.0325,0.487
C=C[C@@H](C)[C@@H](O)c1ccc(O)c2ccccc12,-0.278 and 0.0891,-14.7 (active) and -15 (active),-0.938 (inactive) and -1.51 (inactive),-2.38 (inactive) and -3.35 (inactive),0.814 (inactive) and -0.0697 (inactive),-0.143 (inactive) and 0.291 (inactive),0.652 (inactive) and 0.297 (inactive),0.347 (inactive) and 0.106 (inactive),-0.777 and -1.42,-0.22 and 1.24
CCCC[C@@H]1CN2[C@@H](CC[C@@H](C)[C@@H]2c2ccc(Br)cc2)C(=O)O1,-0.175 and 0.523,-1.57 (inactive) and -1.39 (inactive),0.0509 (inactive) and 0.231 (inactive),0.466 (inactive) and -0.248 (inactive),-0.221 (inactive) and -0.175 (inactive),0.229 (inactive) and -0.0641 (inactive),0.777 (inactive) and 0.606 (inactive),0.535 (inactive) and -1.07 (inactive),0.387 and 0.756,0.0537 and -0.185
C=CCN(Cc1ccccc1)C(=O)C1N(CCOCCO)C(=O)C2C(C(=O)O)C3C=CC21O3 (stereo not given),0.649 and -0.0686,-1.56 (inactive) and 0.494 (inactive),1.22 (inactive) and -0.234 (inactive),-3.5 (inactive) and -0.648 (inactive),-0.18 (inactive),-1.46 (inactive) and 0.356 (inactive),1.55 (inactive) and 0.0673 (inactive),1.05 (inactive) and -0.12 (inactive),0.795 and -0.418,-0.02 and -0.291
CCOC(=O)CCN1C(=O)[C@H]2[C@H]3[C@H](O)[C@H](O)CC(=NNC(=O)OCC)[C@@H]3CC[C@H]2C1=O,-0.346,-0.762 (inactive),-0.994 (inactive),-0.31 (inactive),-0.531 (inactive),-0.382 (inactive),0.202 (inactive),0.526 (inactive),-1.74,0.116
C=CCN(C(=O)C(c1cccs1)N(C(=O)/C=C\C(=O)O)c1c(Cl)cccc1CO)c1ccc(OC)cc1 (stereo not given),0.154 and -2.56,-2.07 (inactive) and -1.37 (inactive),1.02 (inactive) and -0.0953 (inactive),-5.76 (inactive) and -2.28 (inactive),-0.18 (inactive),-0.736 (inactive) and 0.0288 (inactive),0.976 (inactive) and 0.515 (inactive),1.11 (inactive) and 0.57 (inactive),0.509 and -0.0282,0.0264 and -0.0795
C=CCN(C(=O)C1N(C(C)(C)CO)C(=O)C2C(C(=O)O)C3C=CC21O3)c1ccc(OC)cc1 (stereo not given),0.489 and -0.143,-0.684 (inactive) and 0.362 (inactive),1.01 (inactive) and 0.128 (inactive),0.2 (inactive) and -2.13 (inactive),-0.786 (inactive),0.643 (inactive) and 1.4 (inactive),1.33 (inactive) and 0.347 (inactive),1.09 (inactive) and 0.546 (inactive),0.592 and -0.39,-0.0771 and -0.0663
C=CCN(CCCC)C(=O)C1N(C(C)(C)CO)C(=O)C2C(C(=O)O)C3C=CC21O3 (stereo not given),0.043 and 0.688,0.709 (inactive) and -0.0821 (inactive),-0.0251 (inactive) and -0.847 (inactive),-1.46 (inactive) and 0.0326 (inactive),0.385 (inactive) and 0.0126 (inactive),-0.902 (inactive) and -1.02 (inactive),0.378 (inactive) and 0.096 (inactive),0.0298 (inactive) and -0.182 (inactive),-0.131 and -0.803,-0.162 and -0.195
Cc1ccc(S(=O)(=O)N[C@H]2COC(=O)[C@@H](C)COC(=O)[C@H](C)NC(=O)CC=C[C@H]2C)cc1,0.949,-0.878 (inactive),0.799 (inactive),-0.0791 (inactive),-0.814 (inactive),-0.233 (inactive),0.45 (inactive),-0.166 (inactive),1.23,-0.43
C=CCN(C(=O)C1N(CCCCCCO)C(=O)C2C(C(=O)O)C3C=CC21O3)c1ccc(OC)cc1 (stereo not given),0.831 and 0.525,-2.35 (inactive) and -2.45 (inactive),1.04 (inactive) and -0.294 (inactive),-1.78 (inactive) and -2.48 (inactive),-0.401 (inactive),-1.53 (inactive) and -0.292 (inactive),1.15 (inactive) and 0.43 (inactive),1.16 (inactive) and 0.716 (inactive),1.37 and 0.372,-0.0492 and 0.0972
CC(C)=NOCc1ccc(-c2cn([C@@H]3COC[C@H]3O)nn2)cc1,-0.203,0.313 (inactive),0.0429 (inactive),-0.478 (inactive),-0.0691 (inactive),-0.0292 (inactive),0.114 (inactive),-0.0038 (inactive),0.106,0.0049
C=CCN(C(=O)C1N(CCOCCO)C(=O)C2C(C(=O)O)C3C=CC21O3)c1ccc(OC)cc1 (stereo not given),0.0057 and 0.18,-0.174 (inactive) and -0.731 (inactive),0.267 (inactive) and -0.0413 (inactive),-0.511 (inactive) and -4.53 (inactive),-0.276 (inactive) and -0.0963 (inactive),-0.478 (inactive) and -0.298 (inactive),0.556 (inactive) and 1.24 (inactive),0.2 (inactive) and 0.638 (inactive),-0.0424 and 0.0858,0.0637 and 0.0264
C=CCN(Cc1ccccc1)C(=O)C1N(CCCCCCO)C(=O)C2C(C(=O)O)C3C=CC21O3 (stereo not given),-0.29 and 0.875,-0.356 (inactive) and -0.726 (inactive),-0.231 (inactive) and 0.723 (inactive),-0.248 (inactive) and -1.43 (inactive),0.95 (inactive) and 0.441 (inactive),-0.325 (inactive) and -0.784 (inactive),0.0108 (inactive) and 0.14 (inactive),-0.187 (inactive) and -0.172 (inactive),-0.615 and 0.439,0.0898 and -0.395
CCOC(=O)NN=C1C[C@@H](O)[C@@H](O)[C@@H]2[C@@H]3C(=O)N(Cc4ccccc4)C(=O)[C@@H]3CC[C@@H]12,0.213,0.331 (inactive),-1.17 (inactive),0.0897 (inactive),0.529 (inactive),0.371 (inactive),0.199 (inactive),-0.951 (inactive),0.561,1.34
CON(C)C(=O)c1nnc2c3ccccc3n(S(=O)(=O)c3ccc(C)cc3)c2n1,-0.311 and -0.466,-0.148 (inactive) and -0.378 (inactive),-0.125 (inactive) and -0.498 (inactive),0.354 (inactive) and -0.588 (inactive),-0.446 (inactive) and 0.757 (inactive),-0.469 (inactive) and -0.226 (inactive),-0.339 (inactive) and 0.046 (inactive),-0.512 (inactive) and -0.404 (inactive),-0.691 and -0.232,-0.146 and 0.687
